TDP1 cell noCPT: qHTS for Inhibitors of human tyrosyl-DNA phosphodiesterase 1 (TDP1): qHTS in cells in absence of CPT. DT40 Tdp1-/- hTDP1 cells, no CPT, ATP luminescence, 48 h. Potency, µM (highest dose often 46.2 µM), usual class: inhibitors. actives 15% (n = 420,000). AID 686978, 2013; also: nearly all actives have a fitted effect of over 55% in size
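Growth kinetics read by CellTiter-Glo luminescence after ≥48 hr at 37 °C. Cells: DT40 Tdp1-/- stably carrying human TDP1, 400 per well, compound exposure in the absence of CPT (DMSO vehicle).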
HT1080-NT tox: qHTS for induction of synthetic lethality in tumor cells producing 2HG: qHTS for the HT-1080-NT fibrosarcoma cell line; Potency, µM (series often up to 46.1 µM), usual class: cytotoxic; AID 686970, 2013; HT-1080-NT fibrosarcoma viability, CellTiter-Glo ATP luminescence, 48 h; actives 1.6% (n = 360,000);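 also: NT is the 2HG producing partner of a matched IDH1 knockdown line; nearly all actives have a fitted effect of over 55% in size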
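Luminescent CellTiter-Glo readout after 48 hours of compound exposure at 37 degrees C defined viability of HT-1080-NT cells. Activity was normalized to DMSO wells and cell-free media wells; concentration-response curves were fitted and assigned curve classes.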
HT1080 IDH1KD tx: qHTS for induction of synthetic lethality in tumor cells producing 2HG: qHTS for the HT-1080-IDH1KD cell line | HT-1080 IDH1 knockdown viability, ATP luminescence, 48 h | Potency, µM (titrated, usually from 46.1 µM), most hits filed as cytotoxic | actives 2% (n = 360,000)
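HT-1080-IDH1KD cells (IDH1 knocked down), 750/well in RPMI with 5% FBS, treated with compound 48 h at 37 degrees C. Viability by CellTiter-Glo luminescence, normalised to DMSO and no-cell wells; concentration-response curves classed.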
ELG1 DNA repair: qHTS screen for small molecules that inhibit ELG1-dependent DNA repair in human embryonic kidney (HEK293T) cells expressing luciferase-tagged ELG1 | AID 504467, 2011 | actives 2.3% (n = 330,000) | Potency, µM (series often up to 46.1 µM), actives largely listed as inhibitors | HEK293T ELG1-luciferase reporter, luminescence, 16 h; DNA damage induced by 5-fluorouridine; also: nearly all actives have a fitted effect of over 55% in size
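5-Fluorouridine DNA damage + compound/DMSO, 2,000 cells/well, 16 h, 37 °C/5% CO2. ONE-Glo, 30 min RT, luminescence. Readout = decrease in reporter signal.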
TDP1 cell CPT: qHTS for Inhibitors of human tyrosyl-DNA phosphodiesterase 1 (TDP1): qHTS in cells in presence of CPT; Potency, µM (highest dose often 46.2 µM), actives largely listed as inhibitors; actives 12% (n = 420,000); chicken DT40 Tdp1-/-;hTDP1 cells + 20 nM CPT, ATP luminescence, 48 h; also: nearly all actives have a fitted effect of over 55% in size
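Chicken DT40 Tdp1-/- cells stably complemented with human TDP1 were seeded at 400 cells/well in medium containing 20 nM camptothecin, exposed to pin-transferred compounds, and grown at 37 °C for at least 48 hr. Viability was read as ATP luminescence.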
IL1B secr inh: qHTS for Inhibitors of Inflammasome Signaling: IL-1-beta AlphaLISA Primary Screen | AID 743279, 2014 | activity change, % at 57.5 µM | THP-1 LPS/ATP IL-1B secretion, AlphaLISA, 16 h; hits give low values | actives 4.7% (n = 360,000); in the data active = activity change below about -50%; inconclusive = mostly about -30% to -49%
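Secreted IL-1B measured by AlphaLISA bead assay after 16 h compound exposure of THP-1 cells; compounds (final up to 57.5 uM) added 1 h before LPS (250 ng/mL) and ATP (1.25 mM) stimulation; lower signal means less secretion.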
Hits are given with their value; – = inactive; ? = inconclusive; · = no result shown; [ ] = dose if it differs, or a comment. In the library only some 19% were active in any assay of this set; here they are far more common. Unless noted, calls follow the shape of the dose curve; as a rule, active = well fitted curve in the direction sought with a large enough effect; inconclusive = small, poorly fitted or top-dose-only effect, or another doubt; inactive = no such curve, though single readings can be large; an effect the other way counts as inactive or inconclusive.

SMILES	TDP1 cell noCPT	HT1080-NT tox	HT1080 IDH1KD tx	ELG1 DNA repair	TDP1 cell CPT	IL1B secr inh
COCCCNC(=O)C(=O)Nc1ccc2c(c1)N(S(=O)(=O)c1cccs1)CCC2	0.58µM	?	2.3µM	–	0.65µM	–
CN1CCN(c2ccc(CNS(=O)(=O)c3ccc(Cl)cc3)cc2)CC1	12µM	–	–	–	?	–
COc1ccc(S(=O)(=O)n2nc(C)c(S(=O)(=O)N3CCCCCC3)c2C)cc1C	–	·	·	·	–	·
CCCS(=O)(=O)NC(=O)C1(C)CCCN(C(=O)c2cccc(C)c2C)C1 (stereo not drawn)	–	?	–	·	–	–
COc1c2c(cc3c1C(CC(O)Cc1ccccc1)N(C)CC3)OCO2 (stereo not drawn)	10µM	–	–	–	?	–
CCN(CC(=O)Nc1ccc(NC(C)=O)cc1)C(=O)CN1C(=O)NC(C)(c2ccc3ccccc3c2)C1=O (stereo not drawn)	–	–	–	·	–	–
CN1CCc2c(OCC(=O)N3CCC(Cc4ccccc4)CC3)cccc2C1=O	18µM	–	–	9.2µM	21µM	?
CCOC(=O)Cn1c(S(=O)(=O)Cc2cccc(F)c2)nc(-c2ccccc2)c1-c1ccccc1	10.3µM	–	7.08µM	–	8.2µM	–
CCC[C@H]1CN(c2ccc(Br)cc2)C(=O)[C@@H]1CC(=O)NC	?	–	–	·	–	–
Cc1ccc(OCC(=O)Nc2ccc3c(c2)OCO3)cc1C	26µM	–	–	–	–	–
CCOc1cc(/C=N/O)ccc1OCc1ccc([N+](=O)[O-])cc1	–	–	–	–	?	–
CCN(CC)CCCNC(=O)C(=O)Nc1ccc2nc3n(c(=O)c2c1)CCCCC3	–	·	·	·	–	·
O=C(CNC(=O)c1ccccc1F)OCc1cc(=O)n2ccsc2n1	–	·	·	·	–	·
CN(C)c1ccc(/C=C/c2ccnc3ccccc23)cc1N	2.5µM	·	·	·	2.8µM	·
Cc1ccc(C)c(SCC(=O)Nc2cccc(S(=O)(=O)NC3=NCCCCC3)c2)c1	?	–	–	?	–	–
Cc1cccc(NC(=O)Cn2ncc3c4ccccc4n(Cc4ccccc4)c3c2=O)c1C	23µM	·	·	·	?	·
CCc1nc2ccc(C(=O)N(C)Cc3ccco3)cn2c1N(C)CCCc1ccccc1	16µM	?	?	·	16µM	?
CCOC(=O)c1cc2c(=O)n3ccccc3nc2n(C(C)C)c1=NC(=O)C(C)(C)Oc1ccc(Cl)cc1	–	·	·	·	–	·
C/C=C(\C)C(=O)NCCN1C2=NC[C@@H](Cc3ccccc3)N2C[C@@H]1Cc1ccc(OC)cc1	–	–	–	·	–	–
COc1cccc(CNC(=O)CSCc2cnn(-c3ccccc3)c2-n2cccc2)c1OC	?	–	–	?	26µM	?
Cc1c(-c2ccc(Cl)cc2)c(=O)oc2c(CN3CCOCC3)c(O)ccc12	21µM	·	·	·	?	·
Clc1ccc(-c2csc3ncnc(N4CCc5ccccc5C4)c23)cc1	21µM	–	–	–	?	–
CCOC(=O)N1CCN(C(=O)CN(c2cccc(Cl)c2C)S(=O)(=O)c2ccc(C)cc2)CC1	?	·	·	·	20.6µM	·
COc1ccc2[nH]c(=O)c(CN(CCc3ccccc3)Cc3nnnn3CC3CCCO3)cc2c1 (stereo not drawn)	29µM	?	–[9.24 µM]	?	6.5µM	–
CC(=O)N1CCN(C(=O)c2cccc(S(=O)(=O)NCc3ccccc3)c2)CC1	–	–	–	?	–	–
SMILES	TDP1 cell noCPT	HT1080-NT tox	HT1080 IDH1KD tx	ELG1 DNA repair	TDP1 cell CPT	IL1B secr inh
N#Cc1ccc(CN2CCN(C(=O)c3ccc(S(=O)(=O)NCc4ccco4)cc3)CC2)cc1	2.59µM	–	–	?	10.3µM	–
CCOC(=O)c1ccc(NC(=O)CSc2nc(=O)n3cccc(C)c3n2)cc1	13µM	–	–	–	20.6µM	?
Cc1ccc(CN2CC(C(=O)N3CCN(S(=O)(=O)c4ccc(C(C)C)cc4)CC3)CC2=O)cc1 (stereo not drawn)	?	–	–	12µM	?	–
NC(=O)c1ccc(NC(=O)CSc2nnc(-c3cccnc3)n2Cc2ccco2)cc1	–	–	–	–	–	–
COc1ccc(Cn2nnc3c(=O)[nH]c(C4CCN(S(=O)(=O)c5ccc(C)cc5)CC4)nc32)cc1	?	?	–	?	?	?
OC(COc1ccccc1)CN1CCN(CC(O)COc2ccccc2)CC1 (stereo not drawn)	–	–	–	–	–	–
Cc1cc(C)c(S(=O)(=O)Nc2ncn[nH]2)cc1C	–	–	–	–	–	–
Cc1ccc(CN2C(=O)c3ccccc3C2c2nnnn2-c2c(C)cccc2C)cc1 (stereo not drawn)	29µM	–	–	·	?	–
Cc1cc(C)c(C)c(OCC(=O)Nc2ccc(S(=O)(=O)Nc3nc(C)cc(C)n3)cc2)c1	–	·	·	·	–	·
COc1ccccc1C(=O)Nc1cccc(OCc2cc(=O)n3c4c(sc3n2)CCCC4)c1	–	·	·	·	–	·
O=C(Nc1ccc(N2CCN(c3ncccc3C(F)(F)F)CC2)nc1)c1cccs1	20.6µM	18.4µM	20.6µM	20.6µM	18.4µM	-100.5
CNCCOc1ccccc1C(C)(C)C	?	–	–	–	–	–
Oc1c(N=Nc2ccccn2)ccc2ccccc12	1.64µM	?	2.31µM	?	1.46µM	-53.8
COC(=O)c1ccc(NC(=O)CSc2nc3cccnc3n2C)cc1	16.4µM	–	–	?	?	–
Cn1c(=O)c2c(nc(SCC(=O)c3ccccc3F)n2C)n(C)c1=O	·	·	·	–	·	·
Cc1onc(-c2ccc(Cl)cc2)c1-c1ccnc(SCC(=O)Nc2cc(Cl)cc(Cl)c2)n1	?	–	–	?	?	–
COc1cc(NC(=O)c2ccc(-c3nc(COc4ccccc4)c(C)o3)cc2)cc(OC)c1	10µM	·	·	·	9.2µM	·

Bioassay records deposited in PubChem by National Center for Advancing Translational Sciences (NCATS).
